Rows were chosen to be rich in hits. Some 13% of all compounds tested hit in one or more screens of this group.
Cycloheximide cs – Cycloheximide Counterscreen for Small Molecule Inhibitors of Shiga Toxin; AID 2314, 2010; cell reporter, cycloheximide protein synthesis inhibition counterscreen; max response, %; hit rate 12% among 300,000; in the data active = max response mostly above about 13%, no sharp cut-off; inactive = mostly below about 14%; note: read at 38.3 µM for the half of the compounds with a filed dose; 0% is about no effect
Marburg entry inh – qHTS for inhibitors of binding or entry into cells for Marburg Virus; Marburg virus pseudotyped entry inhibition, cell reporter; Potency, µM (titrated, usually from 37.8 µM), for the others: at the highest dose activity change, negative = inhibition, most hits filed as inhibitors; hit rate 1.8% among 300,000; calls by dose curve; tested in HEK293 cells; note: potency is the fitted concentration of half-maximal effect; % is set by controls: 0 for no effect and ±100 for the full control effect
Shiga toxin inh – A qHTS for Small Molecule Inhibitors of Shiga Toxin; Vero cells, Shiga toxin protein synthesis inhibition reporter; inhibition, % at 38.7 µM; hit rate 9.2% among 290,000; AID 2315, 2010; in the data active = inhibition mostly above about 28%, no sharp cut-off; inactive = mostly below about 43%; note: 0% is about no effect
FMDV antiviral – High Throughput Screening for Foot and Mouth Disease Virus Antivirals; hit rate 1.2% among 410,000; AID 1159524, 2015; FMDV antiviral cell-based qHTS; Potency, µM (series often up to 57.9 µM), for the others: at the top dose activity change, negative = inhibition, most hits filed as inhibitors; calls by dose curve; tested in HEK293T cells; note: read-out not given here; potency is the fitted concentration of half-maximal effect; % is set by controls: 0 for no effect and ±100 for the full control effect; nearly all actives have a fitted effect of over 45% in size
HCV inh – qHTS Assay for Inhibitors of Hepatitis C Virus (HCV). Potency, µM (titrated, usually from 41.8 µM), inactives show at the top dose activity change, negative = inhibition, most hits filed as inhibitors. hit rate 3.4% among 340,000. Huh7.5.1 HCVcc-Cre infection, luciferase reporter, 44 h. AID 651820, 2012; active = well fitted inhibition curve with a large enough effect; inconclusive = small, poorly fitted or top-dose-only effect, or another doubt; inactive = no such curve, though single readings can be large or run the other way; note: potency is the fitted concentration of half-maximal effect; % is set by controls: 0 for no effect and ±100 for the full control effect
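Compounds are dispensed onto cells plated 4 h earlier at 1,000 per well, with HCVcc-Cre virus (about 0.5 moi) added next. Following 44 h of culture, luminescent signal is measured for 15 sec after 15 min with substrate at room temperature.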
LASV entry inh – qHTS for Inhibitors of binding or entry into cells for Lassa Virus; Lassa virus pseudotype entry inhibition, cell reporter; Potency, µM (top dose mostly 37.9 µM), for inactives: at the highest dose activity change, negative = inhibition, usual class: inhibitors; hit rate 1.2% among 300,000; AID 540256, 2011; calls by dose curve; tested in HEK293 cells; note: potency is the fitted concentration of half-maximal effect; % is set by controls: 0 for no effect and ±100 for the full control effect; nearly all actives have a fitted effect of over 50% in size
The depositor's hits bear a star; i = inactive; ? = inconclusive; . = no result shown; [ ] = dose if it differs, or a comment.

SMILES	Cycloheximide cs	Marburg entry inh	Shiga toxin inh	FMDV antiviral	HCV inh	LASV entry inh
Cc1onc(-c2c(F)cccc2Cl)c1C(=O)Nc1cccc(S(=O)(=O)NCc2ccco2)c1	38*	-12%[46.1 µM]	59*	8%	-24%	1%
Cc1ccc(/C=C(\C#N)c2nc(-c3ccc(-c4ccccc4)cc3)cs2)cc1	.	.	.	-16%	.	9%[46.1 µM]
NS(=O)(=O)c1cccc(NC(=O)c2cccc(S(=O)(=O)N3CCCCCC3)c2)c1	.	5%	.	-16%	?	-23%
O=S(=O)(c1ccc(F)cc1)n1ccc(-c2cccc(OCc3c(F)cccc3Cl)c2)n1	10	?	-9	-4%	?	-10%
O=C(Nc1cccc(S(=O)(=O)N2CCCCC2)c1)c1ccc(Cl)nc1	.	.	.	14µM*	?	.
COc1ccc(NC(=O)c2cc3c(=O)n(C)c4ccccc4c3s2)cc1Cl	.	-10%[46.1 µM]	.	-4%	.	3%[46.1 µM]
CN(C)CC(O)CN(c1ccccc1)c1ccccc1 (stereo not drawn)	-1	?	11	-10%	-6%	-3%
CC(C)C[C@@H](COCc1cccc(Cl)c1)N1CCN(C(=O)c2cccc(C(F)(F)F)c2)CCC1=O	-1	.	-3	-28%	.	.
CCOC(=O)CSc1nc2ccc(NC(=O)CSc3nnnn3Cc3ccccc3)cc2s1	-2	-1%	-7	8%	14%	-5%
CC(C)(C)C(=O)Nc1sc2c(c1C#N)CCC2	1	?	-9	7%	-26%	5%
COc1ccc(-c2c(C)c3cc(O)ccc3oc2=O)cc1	18*	20%[46.1 µM]	24	8%	-3%	3%[46.1 µM]
O=C1CCCC2=C1C1O[C@](c3ccsc3)(Cc3c1ccc1ccccc31)O2	15*	.	i	.	.	.
O=C(NCc1cccnc1)c1ccc2c(c1)C(=O)N(Cc1ccccc1)C2=O	7	?	-31	?	1%	6%
Cc1cc(N=Nc2ccccc2C)ccc1N	.	-11%[46.1 µM]	.	31%	13µM*	-14%
CCc1cc2c(=O)n(Cc3ccco3)c(SCC(=O)N3CCCc4ccccc43)nc2s1	19*	?	48	-14%	10µM*	?
C=CCn1c(COc2ccc(OC)cc2)nc2ccccc21	44*	.	33	64%	1%	.
Cc1c(C)c2cccnc2c2ncccc12	.	.	.	?	3.2µM*	.
Nc1ncccc1OCc1ccc(Cl)c(Cl)c1	47*	-1%[46.1 µM]	56*	-29%	0%	?
Cc1occc1-c1nnc(SCCCC(=O)c2ccc(F)cc2)n1C	-2	?	23	?	?	-11%
CCN(C(=O)COC(=O)c1cccnc1Nc1cccc(C(F)(F)F)c1)C1CCS(=O)(=O)C1 (stereo not drawn)	42*	-2%	51*	-25%	2%	-13%
Cc1nc(NC(=O)c2ccccc2)sc1-c1csc(Nc2ccc(Cl)cc2)n1	10	.	28	.	.	.
COc1ccccc1N1CCN(C(=O)NCc2ccc(Cl)cc2)CC1	-2	-9%[46.1 µM]	-7	-7%	?	-11%
COc1ccc(/C=N/NC(=O)c2cccc(NC(=O)c3ccccc3Cl)c2)cc1	50*	?	40	20%	-16%	?
CCOC(=O)c1oc2ccccc2c1N	27*	17%	67*	56%	6%	-1%
Cc1ccccc1N1C(=O)C[C@@H](Sc2nnc(-c3ccccc3)o2)C1=O	.	9%	.	.	.	.
SMILES	Cycloheximide cs	Marburg entry inh	Shiga toxin inh	FMDV antiviral	HCV inh	LASV entry inh
COc1ccc(C2CC(c3ccccc3)=NN2C(=O)COC(=O)c2nc3nc(C)cc(C)n3n2)cc1 (stereo not drawn)	9	23%[46.1 µM]	43	4%	10µM*	-7%
CC(C)CCN1CCN(Cc2cc3ccccc3[nH]2)CC1CCO (stereo not drawn)	-3	.	-2	-1%	-15%	.
COc1cccc(NC(=O)COc2ccc(C)cc2)c1	37*	-24%[46.1 µM]	63*	22%	-12%	3%
CC(C)CC1Nc2ncnc(N3CCN(c4ccccc4)CC3)c2N(Cc2ccc(Cl)cc2)C1=O (stereo not drawn)	.	.	.	-16%	-29%	.
COCCNC(=O)c1cccc(C)c1[N+](=O)[O-]	-3	17%	-12	-15%	21%	-17%
COc1ccc(OCC(=O)N/N=C(\C)c2cc3ccccc3o2)cc1	26*	-40%	57*	0%	?	?
CCC(C)(C(=O)NC1CCCCC1)N(Cc1ccco1)C(=O)c1ccc2c(c1)OCO2 (stereo not drawn)	0	-18%	-11	-8%	?	22%
CCCCc1oc2c(c(=O)c1C)C(=O)CC(c1ccccc1)C2 (stereo not drawn)	10	?	11	.	?	?
C=C(C)CSc1cc(C)nc2c(-c3ccccc3)c(C)nn12	36*	.	34	-1%	?	.
Cc1cc(NC(=O)c2ccc3c(c2)OCO3)no1	29*	?	106*	-9%	13%	?
COc1ccc(CCNC(=O)CC(NS(=O)(=O)c2ccc(NC(C)=O)cc2)C(C)C)cc1OC (stereo not drawn)	-1	10%	-8	2%	17%	-2%
CC(C)(C)OC(=O)N/N=C/c1c[nH]c2ccccc12	56*	24%	73*	19%	0%	1%
NC(=O)C1CCN(c2ncnc3c(-c4ccccc4)nsc23)CC1	50*	-3%	51*	25%	-2%	-2%
Cc1ccc([N+](=O)[O-])cc1NC(=O)C(C)NS(=O)(=O)c1ccc(F)cc1 (stereo not drawn)	9	-3%[46.1 µM]	-17	-16%	-15%	-1%
Fc1ccccc1N1CCN(c2ncnc3[nH]ncc23)CC1	12	5µM*	1	?	16µM*	10µM*
CCOc1ncccc1C(=O)OCC(=O)Nc1ccc(C)c(S(=O)(=O)N2CCOCC2)c1	-2	-5%[46.1 µM]	-16	19%	2.8µM*	17%[46.1 µM]
COc1ccc([C@@H]2COc3c(ccc4c3C=CC(C)(C)O4)C2)c(OC)c1	.	.	.	-9%	41%	.
C/C(=N\NC(=O)c1n[nH]c2c1CCC2)c1ccco1	26*	?	27	-25%	-2%	?
O=C(NCC(=O)N1CCC2(CC1)NCCc1[nH]cnc12)c1cccc(Cl)c1	7	.	14	-3%	0%	.
Cc1noc(C)c1COC(=O)CCCc1nc2ccccc2s1	-3	-2%	-8	-2%	20%	7%
COC(=O)c1c(-c2cccs2)csc1NC(=O)c1ccc(Br)cc1	.	?	.	27%	.	?
CC(C)c1ccc(N2C(=O)NC(=O)/C(=C\C=C\c3ccco3)C2=O)cc1	-7	?	-4	?	?	?
COc1ccc(NCc2ccsc2)cc1	41*	.	44*	30%	12%	.
Nc1ccc(C(=O)N/N=C/c2c[nH]c3ccccc23)cc1	29*	.	51	47%	15%	.
Cn1c(-c2ccc(F)cc2)cnc1NCc1ccccc1F	17*	.	19	52%	-1%	.
Cc1ncc(CN2CCC(CO)(CCOc3ccccc3)CC2)s1	-2	.	13	-20%	0%	.

Source: PubChem BioAssay
